Results from PubChem BioAssay AID1159580 (chemical genetic matrix, 2015).
“And” between values parts separate entries of the source, which are not always exact repeats. Equal entries are not always repeated. The whole screen tested about 5,500 compounds, of which about 2,000 (36%) were called active. Another 18% or so got no clear call; they are omitted. Cut-off read from the data, not from the text of the source: active = normalized growth mostly below about 0.91 (no sharp cut-off); inconclusive = no clear call, values can overlap the other calls; inactive = mostly above about 0.92. The list shows a part of the results.

Test: chemical genetic growth profiling, strain panel (AID 1159580);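 note: tested at 20 µM; growth read once vehicle control cultures reached saturation at 30 °C; 1 = growth at the plate median or of vehicle wells; lower values mean less growth of the strain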
Details: S. cerevisiae deletion strains, growth OD

Measured: normalized growth

OC[C@@H]1CCCN2CCCC[C@H]12
inactive: locus YAL013W, strain DEP1, active compounds read low 0.983 | locus YAL021C, strain ccr4, active compounds read low 1.05 | locus YAL026C, strain drs2, active compounds read low 1.04 | locus YAL030W, strain snc1, active compounds read low 1.03 | locus YBL061C, strain skt5, active compounds read low 1.03 | locus YBR009C, strain hhf1, active compounds read low 1.01 | locus YBR021W, strain FUR4, active compounds read low 0.998 | locus YBR023C, strain chs3, active compounds read low 1.05 | locus YBR171W, strain sec66, active compounds read low 1.05 | locus YBR229C, strain ROT2, active compounds read low 0.998 | locus YBR231C, strain swc5, active compounds read low 1.03 | locus YBR279W, strain paf1, active compounds read low 1.03 | locus YCL011C, strain gbp2, active compounds read low 1.03 | locus YCL016C, strain dcc1, active compounds read low 1.03 | locus YCL029C, strain bik1, active compounds read low 1.02 | locus YCL061C, strain MRC1, active compounds read low 1.02 | locus YCL069W, strain vba3, active compounds read low 1.04 | locus YCR088W, strain abp1, active compounds read low 1.04 | locus YDL005C, strain med2, active compounds read low 1.03 | locus YDL035C, strain GPR1, active compounds read low 1.01 | locus YDL040C, strain nat1, active compounds read low 1.02 | locus YDL074C, strain BRE1, active compounds read low 1.01 | locus YDL101C, strain DUN1, active compounds read low 1.01 | locus YDL134C, strain PPH21, active compounds read low 0.989 | locus YDL185W, strain tfp1, active compounds read low 1.02 | locus YDL192W, strain arf1, active compounds read low 1.01 | locus YDR001C, strain nth1, active compounds read low 1.02 | locus YDR069C, strain doa4, active compounds read low 1.01 | locus YDR101C, strain arx1, active compounds read low 1.02 | locus YDR137W, strain rgp1, active compounds read low 1.05 | locus YDR159W, strain sac3, active compounds read low 0.961 | locus YDR162C, strain NBP2, active compounds read low 1.01 | locus YDR195W, strain ref2 1.02 | locus YDR297W, strain sur2, active compounds read low 1.01 | locus YDR318W, strain mcm21, active compounds read low 1.01 | locus YDR334W, strain swr1, active compounds read low 1.02 | locus YDR335W, strain msn5, active compounds read low 1.04 | locus YDR388W, active compounds read low 1.01 | locus YDR392W, strain spt3, active compounds read low 0.945 | locus YDR502C, strain sam2, active compounds read low 1.01 | locus YEL003W, strain gim4, active compounds read low 1.04 | locus YEL037C, strain rad23, active compounds read low 1.03 | locus YEL061C, strain CIN8 (second series), active compounds read low 1.02 | locus YEL061C, strain CIN8, active compounds read low 1 | locus YER015W, strain faa2, active compounds read low 1.03 | locus YER016W, strain bim1, active compounds read low 1.02 | locus YER110C, active compounds read low 1.02 | locus YER111C, strain swi4, active compounds read low 1.03 | locus YER155C, strain BEM2 (second series), active compounds read low 1 | locus YER155C, strain BEM2, active compounds read low 0.996 | locus YER167W, strain BCK2, active compounds read low 1 | locus YFR010W, strain ubp6, active compounds read low 1.01 | locus YGL078C, strain dbp3, active compounds read low 1 | locus YGL086W, strain mad1, active compounds read low 1.01 | locus YGL167C, strain pmr1, active compounds read low 1.02 | locus YGL173C, strain kem1, active compounds read low 1.02 | locus YGL227W, strain vid30, active compounds read low 1.03 | locus YGL240W, strain doc1, active compounds read low 1.01 | locus YGL248W, strain PDE1, active compounds read low 0.993 | locus YGL253W, strain hxk2, active compounds read low 1.05 | locus YGR078C, strain PAC10, active compounds read low 1 | locus YGR135W, strain pre9, active compounds read low 0.993 | locus YGR252W, strain gcn5, active compounds read low 0.957 | locus YHR013C, strain ard1, active compounds read low 1.03 | locus YHR027C, strain rpn1, active compounds read low 1.01 | locus YHR030C, strain SLT2, active compounds read low 0.998 and 1.01 | locus YHR079C, strain IRE1 (second series), active compounds read low 1.01 | locus YHR079C, strain IRE1, active compounds read low 1.02 | locus YHR094C, strain hxt1, active compounds read low 1.01 | locus YHR129C, strain ARP1, active compounds read low 1.01 | locus YHR142W, strain chs7, active compounds read low 1.04 | locus YHR200W, strain rpn10, active compounds read low 1.02 | locus YIL066C, strain RNR3, active compounds read low 1.01 | locus YIL073C, strain SPO22, active compounds read low 1.05 | locus YIL125W, strain kgd1, active compounds read low 1.01 | locus YIR030C, strain dcg1, active compounds read low 1.01 | locus YJL092W, strain hpr5, active compounds read low 1.03 | locus YJL095W, strain BCK1 (second series), active compounds read low 1.02 | locus YJL095W, strain BCK1, active compounds read low 1.03 and 1 | locus YJL115W, strain asf1, active compounds read low 1.03 | locus YJL129C, strain trk1, active compounds read low 1.06 | locus YJL134W, strain LCB3, active compounds read low 0.978 | locus YJL154C, strain vps35, active compounds read low 1.02 | locus YJL164C, strain tpk1, active compounds read low 1.02 | locus YJL166W, strain qcr8, active compounds read low 1.02 | locus YJL168C, strain set2, active compounds read low 1 | locus YJL187C, strain SWE1 (second series), active compounds read low 1.02 | locus YJL187C, strain SWE1, active compounds read low 1.04 | locus YJR043C, strain POL32, active compounds read low 0.992
